# Tested on: RARa homodimer (NR concentration 270 nM)
# Assay: PBM binding z-score (relative to random genomic background probes); higher = stronger binding; sequences stand for … in GC…GCGATTGACAGCGTAGAATGAAGG
# Outline: (§1)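 Custom Agilent 4×180K protein-binding microarrays carried double-stranded probes, each with a 34-nt variable region. These regions held direct-repeat seeds, single-nucleotide variants, half-site ablations and random human genomic background sequences. Ligand-free nuclear receptor dimers were incubated on the arrays for 1 h, antibodies against each partner (one per run) detected binding, and scanned fluorescence was regression-normalized. Binding z-scores take the random background probes as reference.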
row,Sequence,PBM binding z-score
1,CAAACTAGGTAACCGGAAGGTCAAAGTCCGCATG,1.78
2,TCTCGGAGGACACGAGAGGTCAGAGCTCGACATC,-0.143
3,AGAATGAGATTATACGTAGATCAGGGAAGAAAGT,0.366
4,CCTAGCAGGCCAATCTGAGTCACTCAAGGCTTGA,-0.569
5,GTACCAAAGTGAATAGGTCGTTGATGAGTAGGCG,0.281
6,GGTACAGGGTCAAGGCCAGAGTACGCGTATTGAT,0.889
7,ACTTTCGGGTCAACGAGGTTATAGCACGCGTATA,1.53
8,AATACTGGGTCACTAGGCCAGAGTAGGTACGAAT,0.983
9,AGAACGAGGGCACGCTGAGTGGATAGCAGAGTAG,-0.364
10,GGAACGAGGGCAAGTTGATAGGAGAGTTTGATGG,-0.204
11,CCTATTAGTTGACCGTAAGGGCAACCGAAGCTCG,1.56
12,CCTAGCAGGCCAGGGTCACTAAAGCATTTCGCTT,-0.568
13,TCCTATAGGTAATACAGGTGAAAGTCGGCATCTA,0.724
14,TCTTGTAGATCAGCAGGTTAAAAAAGCTGGCCAA,-0.11
15,CCTAGCAGGCCAGGGTAACTCAAGCATTTCGCTT,-0.937
16,GGAACGAGGGCAAAGTTTATAGCATCTGTCGACG,0.0168
17,CCTTACGGGTCACGGACAGGTTATAGCATTTGGA,2.04
18,TCATTTAGGTAAAAGGTGAAAGTCGGTGTGGTAA,1.77
19,CGTCAAAGTTCAACTAACGTAACGTAAAGCACGC,1.91
20,TCTTGTAGTTCAGCAGGTTAAGAAAGCTGGCCAA,0.277

row,Sequence,PBM binding z-score
1,CCAACTAGGTCAAGGTCAAAGTCGGTTTGTGCCA,3.41
2,ACTCGGAGGACAAAGGTCAGAGCTACGCCAGTGA,2.21
3,TCATATAGTTAAAGGTGAAAGTCGAACGATATGA,0.716
4,GGAACGAAGGCAAAGTTGATAGCATCTGTCGACG,-0.886
5,ATCTCGAGGTAAAAGTTCAGTGAATCCCGAGGAT,-0.00487
6,GCTAGTTGGTCCGTAAAAGGTCACACACCGGTCG,1.86
7,CCTACTGGGACAAAGGTCATTGATTCCAATGCTC,2
8,CGAACTAGGTCAGAACAGGACAGTGAAGGATGAT,0.693
9,TCTAGTTGCTCAAAGGTCACACACTCGAAATGCG,2.63
10,GCTGCTAGGTCAACTGATGGTCAGGTAAAGCTCG,0.327
11,GGAACGAGGGCAACGTTGATAGCATCTGTCGACG,-0.381
12,CCTACTGGGCCAAGAAGGTCATTGATGCCGATAA,0.531
13,CCGACTGGGGCAGAAAGGTTACCAGACCATCCGG,-0.579
14,AGTCAAGGTTCACTAGGTAACGTAAGATTCAGCT,-0.0473
15,CGTCCAAGGTCAATGGTAGGTCAGTGAAAGCATT,1.16
16,CTACCAAGGTGCACAAGGTCGTTGATTACTATTC,0.655
17,TCGAGTAGGTTACCAATGGGGCACTCAGCTTTCT,-0.688
18,AGTCAAAGTTCATCTAGGTAAGGTAAGATATGCT,1.68
19,TAGCCTAGGTCATTGGGTCAGTATAGTACGCATC,0.571
20,CGACCTAGGTCAGAACAGGACAGTGAAGGATGAT,0.342

# Tested on: RARb:RXRa (NR concentration 270 nM, RXRa partner concentration 90 nM)
# Assay: as above
# Outline: as §1
row,Sequence,PBM binding z-score
1,CAAACTAGGTAACCGGAAGGTCAAAGTCCGCATG,3.35
2,TCTCGGAGGACACGAGAGGTCAGAGCTCGACATC,3.84
3,AGAATGAGATTATACGTAGATCAGGGAAGAAAGT,-0.409
4,CCTAGCAGGCCAATCTGAGTCACTCAAGGCTTGA,-0.0528
5,GTACCAAAGTGAATAGGTCGTTGATGAGTAGGCG,0.279
6,GGTACAGGGTCAAGGCCAGAGTACGCGTATTGAT,4.63
7,ACTTTCGGGTCAACGAGGTTATAGCACGCGTATA,4.29
8,AATACTGGGTCACTAGGCCAGAGTAGGTACGAAT,3.19
9,AGAACGAGGGCACGCTGAGTGGATAGCAGAGTAG,2.42
10,GGAACGAGGGCAAGTTGATAGGAGAGTTTGATGG,2.63
11,CCTATTAGTTGACCGTAAGGGCAACCGAAGCTCG,1.91
12,CCTAGCAGGCCAGGGTCACTAAAGCATTTCGCTT,2.35
13,TCCTATAGGTAATACAGGTGAAAGTCGGCATCTA,0.581
14,TCTTGTAGATCAGCAGGTTAAAAAAGCTGGCCAA,0.0554
15,CCTAGCAGGCCAGGGTAACTCAAGCATTTCGCTT,-0.102
16,GGAACGAGGGCAAAGTTTATAGCATCTGTCGACG,2.6
17,CCTTACGGGTCACGGACAGGTTATAGCATTTGGA,4.37
18,TCATTTAGGTAAAAGGTGAAAGTCGGTGTGGTAA,2.05
19,CGTCAAAGTTCAACTAACGTAACGTAAAGCACGC,5.14
20,TCTTGTAGTTCAGCAGGTTAAGAAAGCTGGCCAA,1.76

row,Sequence,PBM binding z-score
1,CCAACTAGGTCAAGGTCAAAGTCGGTTTGTGCCA,5.3
2,ACTCGGAGGACAAAGGTCAGAGCTACGCCAGTGA,4.44
3,TCATATAGTTAAAGGTGAAAGTCGAACGATATGA,2.05
4,GGAACGAAGGCAAAGTTGATAGCATCTGTCGACG,-0.337
5,ATCTCGAGGTAAAAGTTCAGTGAATCCCGAGGAT,2.54
6,GCTAGTTGGTCCGTAAAAGGTCACACACCGGTCG,3.99
7,CCTACTGGGACAAAGGTCATTGATTCCAATGCTC,4.45
8,CGAACTAGGTCAGAACAGGACAGTGAAGGATGAT,2.77
9,TCTAGTTGCTCAAAGGTCACACACTCGAAATGCG,4.94
10,GCTGCTAGGTCAACTGATGGTCAGGTAAAGCTCG,4.45
11,GGAACGAGGGCAACGTTGATAGCATCTGTCGACG,2.32
12,CCTACTGGGCCAAGAAGGTCATTGATGCCGATAA,2.76
13,CCGACTGGGGCAGAAAGGTTACCAGACCATCCGG,1.89
14,AGTCAAGGTTCACTAGGTAACGTAAGATTCAGCT,2.75
15,CGTCCAAGGTCAATGGTAGGTCAGTGAAAGCATT,5.37
16,CTACCAAGGTGCACAAGGTCGTTGATTACTATTC,1.29
17,TCGAGTAGGTTACCAATGGGGCACTCAGCTTTCT,0.948
18,AGTCAAAGTTCATCTAGGTAAGGTAAGATATGCT,4.91
19,TAGCCTAGGTCATTGGGTCAGTATAGTACGCATC,4.06
20,CGACCTAGGTCAGAACAGGACAGTGAAGGATGAT,3.33

# — the supplement of paper PMC6555819
